RN4220 kill: S. aureus RN4220 growth inhibition | inhibition, % (no concentration beside the values) | OD600, 16 h | actives 0.33% (n = 330,000) | AID 1259311; in the data active = inhibition above about 85%;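 also: plate controls were untreated cells for no effect and reference antibiotic for full effect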
Mtb hypoxia rep: inhibitors of hypoxia-regulated fluorescent reporter in Mycobacterium tuberculosis. AID 1159583. M. tuberculosis hypoxia-regulated fluorescent reporter, fluorescence. fluorescence inhibition, % (no concentration beside the values). actives 0.1% (n = 300,000); in the data active = fluorescence inhibition mostly above about 23%, no sharp cut-off; inactive = mostly below about 17%
RecA splice inh: blocks M. tuberculosis RecA intein splicing. cell-free RecA intein splicing, fluorescence. actives 0.75% (n = 290,000). inhibition, % (no concentration beside the values). P9WHJ3; in the data active = inhibition above about 30%;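 also: 0% = vehicle wells and 100% = reference inhibitor control wells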
BJeLR lethal: BJeLR cell viability loss | BJeLR (HRASV12) viability, CellTiter-Glo ATP luminescence, 48 h | inhibition, % (concentration not given with the values) | actives 0.17% (n = 300,000) | AID 1554; in the data active = inhibition above about 50%
ugtP null kill: kills S. aureus RN4220 lacking UgtP; growth inhibition, % (concentration not given with the values); S. aureus RN4220 ugtP deletion, OD600 growth, 16 h; actives 0.54% (n = 330,000); in the data active = growth inhibition above about 68%;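 also: plate controls were untreated wells for no effect and antibiotic for full effect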
CCHF vOTU inh-1: blocks the CCHF virus ovarian tumor domain protease; CCHFV vOTU protease, Pep-AMC fluorescence; inhibition, % at 11.5 µM; actives 0.55% (n = 370,000); AID 651958; also: 0% = vehicle wells with enzyme and 100% = no enzyme wells
CCHF vOTU inh-2: CCHFV vOTU protease inhibition, confirmation; shares compounds with CCHF vOTU inh-1; Recombinant CCHFV vOTU, Pep-AMC fluorescence; inhibition, % at 11.5 µM; actives 17% (n = 1,900)
Numbers without * were called inactive; . = no result shown. Hits are enriched below; roughly 1.6% of the tested compounds scored in any of these assays. Rule as the data show it, unless noted: active = inhibition above about 30%; inactive = the rest.

SMILES | RN4220 kill | Mtb hypoxia rep | RecA splice inh | BJeLR lethal | ugtP null kill | CCHF vOTU inh-1 | CCHF vOTU inh-2
CC1=C(C(=O)N(C(C)C)C(C)C)CC(CC(=O)NCC2CCCCC2)C(=O)N1Cc1ccc(C(C)(C)C)cc1 (configuration not stated) | . | . | . | . | . | 38* | 9
CC(C)Cc1ccc(C(C)C(=O)Nc2ccc(O)cc2)cc1 (configuration not stated) | 10 | 11 | 6 | 2 | 14 | 30* | 2
COC(=O)/C=C1\OCc2cc(OC)c(OC)cc21 | . | . | . | . | . | 37* | 1
CC[n+]1c(/C=C/c2c[nH]c3ccccc23)ccc2cc(C)ccc21 | 96* | 10 | . | . | 97* | 34* | 4
Cc1c(C(c2cccc([N+](=O)[O-])c2O)c2c(C)n(C)n(-c3ccccc3)c2=O)c(=O)n(-c2ccccc2)n1C | 2 | -4 | -4 | . | 4 | -2 | .
O=S(=O)(Nc1ccc(Cl)c(C(F)(F)F)c1)c1cnc[nH]1 | 4 | . | 3 | 1 | 0 | 32* | -15
CCN(CC)c1nc(N)c2c(N)n(-c3ccccc3C)c(=S)c(C#N)c2c1C#N | -2 | 1 | 6 | 3 | -6 | 34* | 39*
CCCc1sc(N)nc1-c1ccc(C)cc1 | 6 | 7 | -1 | -5 | 40 | 33* | -15
CCOc1ccc(NS(=O)(=O)c2ccc(-c3cnc(C4CC4)o3)cc2)cc1 | 9 | -2 | 6 | -10 | -6 | 30* | -16
CCOc1cc(C(=O)Nc2ccc(S(=O)(=O)Nc3nnc(CC)s3)cc2)cc(OCC)c1OCC | 2 | -4 | 0 | -2 | 9 | 38* | 0
COC(=O)C(NC(=O)OC1C(=O)c2cc(Br)ccc2OC1c1cccc(OC)c1)C(C)C (configuration not stated) | 2 | 11 | . | . | -3 | . | .
COc1cc(-c2coc3c(C(=O)NCc4ccccc4)cccc23)ccc1O | . | . | . | . | . | 41* | -5
CN(C)c1ccc(C=Nc2ccc(N(C)C)cc2)cc1 | 1 | . | 7 | 7 | 5 | 68* | 4
COC(CC(O)CC(O)COCc1ccccc1)OC (configuration not stated) | 5 | 2 | . | . | 4 | . | .
C=CCOC(=O)C(=O)C=Cc1ccc2c(c1)Cc1ccccc1-2 | 1 | 17 | . | . | 6 | . | .
O=C(NN=Cc1ccccc1OCc1ccccc1)c1ccco1 | 18 | 8 | . | . | 1 | . | .
CC1CCc2sc(C(=O)N(C)CC(=O)Nc3cccc(F)c3)cc2C1 (configuration not stated) | -3 | 8 | 1 | -4 | 3 | 30* | -5
COC(=O)CCCC1=CC2=C(c3ccccc3)C(=O)C(C)(OC(=O)C3CCCC3)C(=O)C2=CN1C1CCCCC1 (configuration not stated) | 1 | 18 | 12 | 1 | 2 | 33* | 22
CC(C)(C)c1ccc(S(=O)(=O)NC(=O)C2(C)CCN2C(=O)C2(c3ccc(Cl)cc3)CC2)cc1 (configuration not stated) | . | . | . | . | . | 31* | -4
NC(=O)CSc1nnc(NC(=O)C23CC4CC(CC(C4)C2)C3)s1 | 5 | 6 | 0 | -14 | 4 | . | .
COc1ccc(-n2nc(C(=O)NCC(=O)NC3CCCC(C)C3C)c3ccccc3c2=O)cc1 (configuration not stated) | 8 | 15 | 1 | -3 | -10 | 5 | .
CCOc1cc(C=NNc2nc(Nc3ccccc3)nc(N3CCOCC3)n2)ccc1OC(=O)c1ccco1 | 4 | 2 | . | . | -12 | . | .
COc1ccc(CN2CCC3C=CCc4cccc(c43)C2)cc1 (configuration not stated) | -3 | 4 | . | . | -3 | . | .
CC(C)(C)c1ccccc1NC(=O)Nc1nc(C(N)Cc2ccc(F)cc2)cs1 (configuration not stated) | . | . | . | . | . | 30* | -23
COc1ccc(C(=O)NN=Cc2ccc(OC)c(OS(=O)(=O)c3ccccc3)c2)cc1 | -3 | -8 | . | . | -13 | . | .
O=c1[nH]n2c(=O)c3c([nH]c2c1N=Nc1cccc(Cl)c1)CCCC3 | -1 | 2 | -3 | 4 | -22 | 14 | .
O=C1C(=O)N(CCCn2ccnc2)C(c2ccc(Br)cc2)/C1=C(\O)c1ccc2c(c1)OCCO2 (configuration not stated) | -4 | -3 | 1 | -6 | -6 | 23 | .
[N-]=[N+]=NC1CC(n2ccc(=O)[nH]c2=O)OC1CO (configuration not stated) | 7 | 7 | . | . | 2 | . | .
CN(CCc1ccccc1)C(=O)c1cc(COc2cccc(C(F)(F)F)c2)on1 | 5 | 9 | 3 | -1 | -18 | 30* | 13
Cc1ccc(S(=O)(=O)NN=Cc2ccc(OCC(=O)NC(C)C)cc2)cc1 | 6 | 6 | . | . | -2 | . | .

Source: PubChem BioAssay
